The values below come from PubChem BioAssay (EPA / NIEHS).

By AC50 is commonly meant the concentration at which the activity in the assay is half-maximal.

Read-out in experiment [1]: Collagen I, COL1A1 (gene 1277)
Briefly: BSK_MyoF_CollagenI: BioMAP Diversity Plus: MyoF Assay for Collagen I Biomarker Activity (AID 2284238). The conditions noted are these: primary human lung fibroblasts. In outline: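 Measured by ELISA: Collagen I from human lung fibroblasts 24 h after compound addition, analysed for signal gain with DMSO as baseline; overt toxicity read from SRB staining of parallel cultures at the same time.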

Read-out in experiment [2]: Collagen III, COL3A1 (gene 1281)
Briefly: BSK_MyoF_CollagenIII: BioMAP Diversity Plus: MyoF Assay for Collagen III Biomarker Activity (AID 2284239). The conditions noted are these: primary human lung fibroblasts. The essentials: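 Multiplexed cell assay in lung fibroblasts, harvested at 24 h post-dose. Collagen III detected by ELISA, with positive-direction fitting relative to DMSO vehicle.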

Experiment [3] can be described thus: TAMU_PeakParms_SingleDonor1434_QT: Texas A&M University (TAMU) 1.5-hr Human Induced Pluripotent Stem Cell (iPSC)-derived Cardiomyocytes Calcium (Ca+2) Flux Assay for Cardiotoxicity: QT (decay-rise ratio) (AID 2284235; active = hit-call score of the fitted dose curve at least 0.9, where 1 is the maximum). The essentials:
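Decay/rise ratio of calcium-flux fluorescence scored after 90 min exposure (37C) of donor 1434 iPSC cardiomyocytes to 0.2–100 uM (0.5% DMSO). Beat-cessation and severe-notch points removed; POD is EC05, a 5% rise over DMSO.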

The nature of experiment [4]: CCTE_Mundy_HCI_Cortical_NOG_NeuronCount: CCTE's Neurite Outgrowth Assay in rat cortical cells for Neuron Count, Mundy Lab (AID 2284236; active = hit-call score of the fitted dose curve at least 0.9, where 1 is the maximum;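 also: neurons counted by imaging betaIII-tubulin and Hoechst stained cortical cells; cells exposed to compound for about 48 hours before fixation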). In outline:
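Read-out: neuron number by high-content imaging of betaIII-tubulin (Alexa Fluor-488) and Hoechst-labelled rat primary cortical cells.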

The nature of experiment [5]: CCTE_Mundy_HCI_Cortical_NOG_BPCount: CCTE's Neurite Outgrowth Assay in rat cortical cells for Branch Point Count, Mundy Lab (AID 2284237). In outline:
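Measured 50.33 h after dosing, this morphology endpoint uses rat primary cortical cultures labelled for betaIII-tubulin. Branch points are quantified by high-content imaging, with DMSO as negative control and baseline.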

The nature of experiment [6]: CCTE_Mundy_HCI_hNP1_Casp3_7: CCTE's Caspase-Glo 3/7 Assay in human neuroprogenitor cells for Apoptosis, Mundy Lab (AID 2284240). In outline: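 Neuroepithelial-lineage stem cells from WA09 embryonic cells were treated with chemicals after 40–44 h of culture. Twenty-four hours later, caspase-3/7 activation was detected luminescently after a 30 min room-temperature reagent step, with DMSO as baseline.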

A short description of experiment [7]: CCTE_Mundy_HCI_hNP1_CellTiter: CCTE's Cell Titer-Glo 2 Assay in human neuroprogenitor cells for Viability, Mundy Lab (AID 2284241; active = hit-call score of the fitted dose curve at least 0.9, where 1 is the maximum). The protocol: CCTE_Mundy_HCI_hNP1_CellTiter is a multiplexed, cell-based-readout assay that uses neural stem cells derived from a neuroepithelial cell lineage of WA09 embryonic cells with measurements taken at […] after chemical dosing in a microplate: 96-well plate.CCTE_Mundy_HCI_hNP1_CellTiter is one component of the CCTE_Mundy_HCI_hNP1_CellTiter assay. It measures cell viability related to ATP content using Luminescent Reporter.Data from the assay component CCTE_Mundy_HCI_hNP1_CellTiter was analyzed at the endpoint CCTE_Mundy_HCI_hNP1_CellTiter in the positive analysis fitting direction relative to DMSO as the negative control and baseline of activity. Using a type of viability reporter, loss -of-signal activity can be used to understand viability effects.
Human neural progenitor cells (hNP1) were obtained as cryopreserved cells from ArunA Biomedical, Athens Georgia. Cells are plated on pre-coated poly-L-ornithine/laminin clear bottom and opaque 96 well plates (day 0). Plates are placed in a 37 °C, 5% CO2 incubator for 40 to 44 hours at which time plates are removed from the incubator and 10 uL of a freshly made chemical solution is added to each well. Cell viability was based on number of cells per field or determined in sister plates using the CellTiter-Glo luminescent assay (Promega) which measures the amount of ATP present in each well. Twenty-four hours after chemical treatment, 50ul of CellTiter-Glo assay buffer was added to each well and the plate incubated for 30min at room temperature. Luminescence was then recorded in each well using a FLUOstar Optima plate reader (BMG LABTECH, Cary, NC).
(Cellular ATP, detected with luciferase, serves as a proxy for viable cell number.)

A short description of experiment [8]: UKN2_HCS_IMR90_cell_viability: Viability Assessment in the University of Konstanz (UKN) Leist Lab Neural Crest Cell Migration Assay in human induced IMR90 Pluripotent Stem Cells (UKN2) (AID 2284233).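 Also: viability of neural crest cells differentiated from IMR90 iPSC measured by calcein-AM fluorescence imaging; cells exposed to compound for 24 h after a 24 h migration phase.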 In outline: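 cMINC format, iPSC-derived neural crest (IMR90); 24 h migration (EGF/FGF, N2-S), then 24 h toxicant. Calcein-AM/H-33342 stain 30 min; fluorescence intensity by HCS; DMSO-normalised, bidirectional fitting.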

The nature of experiment [9]: UKN4_HCS_LUHMES_cell_viability: Viability Assessment in the University of Konstanz (UKN) Leist Lab Neurite Outgrowth Assay in human LUHMES cells (UKN4) (AID 2284232). The essentials:
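Day-2 differentiated LUHMES, 30000 cells/well, dosed ~30 min–2 h post-seeding; 24 h treatment incl. staining; Hoechst H-33342 + calcein-AM at 23.5 h; HCS imaging; DMSO-normalized, bidirectional fit.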

The nature of experiment [10]: TAMU_HCS_1.5hr_SingleDonor1434_Cytotoxicity: Cytotoxicity Assessment using High-content Screening (HCS) Fluorescent Imaging for the Texas A&M University (TAMU) 1.5-hr Human Induced Pluripotent Stem Cell (iPSC)-derived Cardiotoxicity Assay (AID 2284234; active = hit-call score of the fitted dose curve at least 0.9, where 1 is the maximum). In outline:
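Nuclear counts from Hoechst 33342 imaging define cytotoxicity here, with EC10 (10% cell-count loss relative to DMSO) as point of departure. iPSC cardiomyocytes received 0.2-100 uM test chemical in 0.5% DMSO for 1.5 h at 37 C.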

SMILES strings stand for the structures. Where “and” joins values, the source holds several entries; their conditions need not be identical. Equal entries are not always repeated. Records with an inconclusive call do not appear. Calls of active or inactive are those of the source. The calls were made as follows, unless noted: active = hit-call score of the fitted dose curve at least 0.9, where 1 is the maximum; inactive = score below 0.9.

As to `Nc1ccc(N)c([N+](=O)[O-])c1`, the outcome in experiment [1] and in [2] was inactive.

In the case of `CC(=O)OC(C)(C)C1CC=C(C)CC1` (stereo not drawn), the result in [1] and in experiment [2] was inactive.

For `O=C1OC2(c3ccc(O)cc3Oc3cc(O)ccc32)c2ccccc21`, the result in experiment [1] and in experiment [2] was inactive.

Regarding `N#CCCNCCC#N`, the outcome in experiment [3], in [4], in [5], in experiment [6] and in [7] was inactive.

In the case of `CCC(=O)OCC=Cc1ccccc1`, the outcome in [1] and in experiment [2] was inactive.

Regarding `CC1=CC(C)C(C=O)C(C)C1` (stereo not drawn) (tested in a mixture with another compound), the result in experiment [1] and in experiment [2] was inactive.

In the case of `OCCN1CCOCC1`, in experiment [1], the result was inactive. Also, the half-maximal activity concentration (AC50) in [2] was 0.016 µM (active).

Consider `CCCCC(CC)COC(=O)COc1ccc(Cl)cc1C` (stereo not drawn), for which the compound was called inactive in [8], in experiment [4] and in experiment [5]. Besides, in experiment [6], the AC50 is 50 µM (active).

`CC(C)(C)c1cccc(O)c1`: the result in [1] and in experiment [2] was inactive.

On to `O=S1(=O)CC(Cl)(Cl)C(Cl)(Cl)C1`, for which the concentration at half-maximal activity (AC50) was 1.52 µM (active) in experiment [1] and 1.89 µM (active) in [2].

As for `CCOC(=O)CCCCCCCCC(=O)OCC`, the result in experiment [1] and in [2] was inactive.

In the case of `c1ccc2scnc2c1`, the compound was called inactive in experiment [8], in [4], in [5] and in experiment [6].

In the case of `CC(C)Cc1ccc(C(C)C(=O)O)cc1` (stereo not drawn), the compound was classed as inactive in [9], in experiment [8], in experiment [5], in experiment [1], in experiment [2] and in experiment [6]. Also, the compound was classed as inactive in [7].

Regarding `CC/C(=C(\c1ccccc1)c1ccc(OCCN(C)C)cc1)c1ccccc1`, the half-maximal activity concentration (AC50) in experiment [10] was 82.1 µM (active). Besides, in experiment [3], the result was inactive.

For the compound `CC(=O)OCC=C(C)CCC=C(C)CCC=C(C)C`, the result in experiment [1] and in experiment [2] was inactive.

For the compound `C=C(C)C(=O)OCCC(F)(F)C(F)(F)C(F)(F)C(F)(F)C(F)(F)C(F)(F)C(F)(F)C(F)(F)F`, the outcome in experiment [1] and in experiment [2] was inactive.

As for `O=S(=O)(O)C(F)(F)C(F)(F)OC(F)(F)C(F)(F)F`, the result in experiment [1] and in [2] was inactive.

For `CCCCCCCCCC(=O)OCC`, the outcome in [1] and in experiment [2] was inactive.

Take `N[C@@H](CCC(=O)O)C(=O)O`: the outcome in [5], in experiment [6] and in [7] was inactive.

`c1ccc2c(c1)-c1ccc3ccc4cccc5cc-2c1c3c45`: the result in [1] was inactive. For the same compound, the concentration at half-maximal activity (AC50) in experiment [2] was 10 µM (active).

As to `C=C(F)C(=O)OC(C(F)(F)F)C(F)(F)F`, the outcome in experiment [1] and in experiment [2] was inactive.

On to `CCOC(=O)C=Cc1ccccc1`, for which the outcome in [1] and in experiment [2] was inactive.

Turning to `C=C1CC/C=C(\C)CC[C@@H]2[C@@H]1CC2(C)C`, the AC50 is 25.7 µM (active) in experiment [1] and 30.1 µM (active) in [2].

Take `c1ccc(Sc2ccccc2)cc1`: the AC50 is 30.3 µM (active) in experiment [1] and 34.2 µM (active) in experiment [2].

As for `COc1ccccc1NC(=O)CC(C)=O`, the result in [1] and in experiment [2] was inactive.

On to `OCC(F)(OC(F)(F)C(F)(OC(F)(F)C(F)(F)C(F)(F)F)C(F)(F)F)C(F)(F)F` (stereo not drawn), for which the AC50 in [1] is 5.55 µM (active) and 3.38 µM (active); in experiment [2] it was 5.14 µM (active) and 4.82 µM (active).

For `C=CC(=O)OCC(CO)(COC(=O)C=C)COC(=O)C=C`, the half-maximal activity concentration (AC50) in experiment [1] is 2.35 µM (active); in [2], 1.25 µM (active).

As for `CNC(=C[N+](=O)[O-])NCCSCc1ccc(CN(C)C)o1`, the result in [3] was inactive.

For `CCCCCCCCCCCCS`, the AC50 is 20 µM (active) in experiment [1] and 27.9 µM (active) in experiment [2].

In the case of `O=C(O)C(F)(F)OC(F)(F)C(F)(F)OC(F)(F)C(F)(F)C(F)(F)C(F)(F)F`, the AC50 in experiment [1] was 30 µM (active) and 31.8 µM (active); in [2], 42.2 µM (active) and 44.1 µM (active).

Take `CC1(C)[C@H](C=C(Cl)Cl)[C@H]1C(=O)OCc1cccc(Oc2ccccc2)c1`: the result in experiment [1] and in [2] was inactive.

With `NC(=O)c1c(Cl)cccc1Cl`, the outcome in [1] and in experiment [2] was inactive.

Turning to `O=C(O)C(F)(F)C(F)(F)C(F)(F)C(F)(F)C(F)(F)C(F)(F)C(F)(F)C(F)F`, the outcome in experiment [1] and in experiment [2] was inactive.

Take `CC(=O)CCC=C(C)CCC=C(C)C`: the result in experiment [2] was inactive.

As to `CCCCCCCC1CCCC1=O` (stereo not drawn), the concentration at half-maximal activity (AC50) in experiment [1] is 32.6 µM (active); in experiment [2] it was 32.7 µM (active).

Take `CC=CC(=O)C1=C(C)C=CCC1(C)C`: the outcome in [1] and in experiment [2] was inactive.
